Laboratory results: the antibiotic and cytotoxicity screens of Wong et al. (2023)
The whole screen tested about 39,000 compounds, of which about 3,300 (8.5%) were called active. Shown is part of a subset that was picked to be rich in actives.

tested on: HepG2; assay: cytotoxicity call (relative viability < 0.9); settings: 10 µM

Row | SMILES | cytotoxicity call
1 | O=C(C[C@@H]1C=C[C@@H](NC(=O)C2CC2)[C@H](CO)O1)NCCCN1CCOCC1 | inactive
2 | C[C@@H]1CN([C@@H](C)CO)C(=O)c2cc(NC(=O)c3ccncc3)ccc2O[C@@H]1CN(C)Cc1ccncc1 | inactive
3 | C[C@@H]1CN([C@H](C)CO)C(=O)Cc2cc(NS(C)(=O)=O)ccc2O[C@@H]1CN(C)Cc1ccc(C(F)(F)F)cc1 | inactive
4 | C[C@H](CO)N1C[C@H](C)[C@H](CN(C)Cc2ccc(C(F)(F)F)cc2)Oc2ccc(NC(=O)Nc3cccc4ccccc34)cc2CC1=O | inactive
5 | COCC#Cc1ccc([C@@H]2[C@@H](CO)N3C(=O)CN(C(=O)c4cccnc4)C[C@H]23)cc1 | inactive
6 | COc1ccc(S(=O)(=O)N(C)C[C@H]2Oc3c(NC(=O)C4CC4)cccc3C(=O)N([C@@H](C)CO)C[C@H]2C)cc1 | inactive
7 | C[C@@H]1CCCCO[C@H](CN(C)Cc2ccccc2)[C@H](C)CN([C@@H](C)CO)C(=O)c2cc(NC(=O)NC3CCCCC3)ccc2O1 | active
8 | CC(C)[C@@H](CC[C@@H](C)[C@H]1CC[C@H]2[C@@H]3[C@H](O)C[C@H]4C[C@@H](NCCCNCCCCNCCCN)CC[C@]4(C)[C@H]3CC[C@]12C)OS(=O)(=O)O | active
9 | COc1cccc(OC)c1C(=O)NN | inactive
10 | C[C@H](CO)N1C[C@H](C)[C@H](CN(C)Cc2ccc(C(=O)O)cc2)Oc2ccc(NC(=O)Nc3cccc4ccccc34)cc2C1=O | inactive
11 | CCC(=O)OC1(C(=O)SCF)C(C)CC2C3CC(F)C4=CC(=O)C=CC4(C)C3(F)C(O)CC21C (stereo not given) | inactive
12 | COc1ccc(S(=O)(=O)Nc2ccc3c(c2)C(=O)N([C@H](C)CO)C[C@H](C)[C@@H](CN(C)S(=O)(=O)c2ccccc2)O3)cc1 | inactive
13 | C[C@H]1CN([C@@H](C)CO)C(=O)c2cc(C#CCN(C)C)cnc2O[C@@H]1CN(C)Cc1ccc2c(c1)OCO2 | inactive
14 | COc1cccc(S(=O)(=O)N(C)C[C@H]2OCc3cnnn3CCCC(=O)N([C@H](C)CO)C[C@@H]2C)c1 | inactive
15 | C[C@@H]1CN([C@@H](C)CO)C(=O)c2cc(NS(=O)(=O)c3ccccc3)ccc2O[C@@H](C)CCCCO[C@@H]1CN(C)S(=O)(=O)c1cn(C)cn1 | inactive
